Each structure is given as a SMILES string. Active and inactive are the calls of the source. No rule for the calls is given here.

This experiment can be described thus: High Content Assay for Compounds that inhibit the Assembly of the Perinucleolar Compartment:Cell Migration SAR. Conditions: PC3M 3D collagen invasion, Hoechst imaging, 5 d. From the text: The perinucleolar compartment (PNC) is a non-membrane-bound nuclear subdomain that is associated with but structurally distinct from the nucleolus. The PNC is a heritable trait, in which the number of PNCs per cell in daughter cells often mimics that of their mother cells. The PNC is heterogeneous in shape, is stable through interphase, disassembles during mitosis, and reassembles in early G1. The PNC is concentrated with newly synthesized RNA polymerase III (pol III) RNAs (MRP RNA, RNAse P H1 RNA, hY RNAs[hY1, 2, 5], Alu RNA, and SRP [7SL] RNA) and RNA binding proteins (nucleolin, PTB, CUG-BP, KSRP, Raver1, Raver2, and Rod). […] In collaboration between Sui Huang from Northwestern University and the NCGC, a high content assay was developed and screened. The hits were then tested in follow-up assays. High-content tumor cell migration assays in 3-dimensional extracellular matrices are powerful tools for modeling and understanding the biology of this critical step in the process of metastasis. However, most of the available methods are not amenable to the throughput required by studies of comparative pharmacology or small scale screening. For this reason, we worked with BellBrook Labs(R) to test our compounds in their automated high-content tumor cell invasion assays.[35] […]
Regarding `N=c1c2c(-c3ccccc3)c(-c3ccccc3)n(Cc3ccccc3)c2ncn1C1CCC(O)CC1` (stereo unspecified), the Potency was 3.98 µM (active).

These data come from PubChem BioAssay AID588738 (National Center for Advancing Translational Sciences (NCATS), 2011).
